system: FXR:RXRa (NR concentration 270 nM, RXRa partner concentration 90 nM); test: PBM binding z-score (relative to random genomic background probes); higher = stronger binding; sequences stand for … in GC…GCGATTGACAGCGTAGAATGAAGG
In short: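 Ligand-free nuclear receptor dimers were applied to custom Agilent 4×180K protein-binding microarrays whose double-stranded probes carried direct-repeat seeds, single-nucleotide variants, half-site ablations and random human genomic background sequences in 34-nt variable regions. Incubation lasted 1 h. Binding z-scores were computed against the random background probes from regression-normalized fluorescence.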

Row | Sequence | PBM binding z-score
1 | TCAGAGAGGTGAAGGTAACTCAGGTACGCAGTCG | 1.22
2 | GGTAGTTGGTCAGTAAAAGGTCACACACCGGTCG | 3.14
3 | GTACCAAGGTGAATAGTTCGTTGATGAGTAGGCG | 0.539
4 | TCTATTAGTTGAATAGGGCAACCGAAACAGCGGA | 0.393
5 | CAAACTAGGTCACAGAGCTCAAAGTCCGTGCGTA | 4.29
6 | ATCTCTTGGTAACAAGTTCAGTGAAAGAGAGGAC | 0.45
7 | TCAGACAGGTCAAGGTAACTCAGGTACGCAGTCG | 4.86
8 | TCGAGTAGGTTAGTCGGGGCGTTCAGCCAACATA | -0.0524
9 | TCTGCTAGGTCAGTTGGTCAGCTCACGAGCTGCC | 1.02
10 | AGAACGAGGGCACGCTGAGTTGATTGCAGAGTAG | 0.793
11 | AGAACGAGGGCACGCTGAGTAGATAGCAGAGTAG | 0.37
12 | ATATGTAGGTTACATCCGGGTCATTCCGGCTATG | 1.93
13 | AGAACGCGGGCACGCTGAGTTGATAGCAGAGTAG | -0.237
14 | TCTTGTAGATCAATAGAGGCTAAGAAAGTGCGCT | 0.509
15 | CCTAGCAGGCCAATCTGGGTCACTGAAGGCTTGA | 1.19
16 | CCTTACGGGTCACGAGGTTACAGCACGACGAGCG | 7.17
17 | TCTTGTAGATCAGCAGGTGAAGAAAGCTGGCCAA | 0.169
18 | ACTATTAGCTGACTTAGGGCAACCGATACGACGC | 0.00773
19 | AGAACGAGGGCAATGAGTTGATCGCACGGGTGGC | 0.0662
20 | TTACCAAGGTGAAGGTCGTCGATCCCTCTGTAGA | 1.32

Row | Sequence | PBM binding z-score
21 | CTCGAAAGGTCGGTTGAGGTGAATATACGGATAA | 2.5
22 | CGTCCAAGGTCAAGGCTAGGTCAGTGAAAGCATT | 7.26
23 | ACTAGCAGGCAAAGGGTCACTCAAGATTAGTCCG | 2.62
24 | TCTTGTAGAACAAAGGTTAAGAAAGCCGAAGCCT | 1.11
25 | TAACCTAGGTCATGGGCCAGTATACCACGCGAAC | 5.24
26 | CTACCAAGGTGAACAAGGTCGTTGCTTACTATTC | 1.51
27 | TGTGCTAGGTCAGTTGGTCAGCTAACGAGCTGCC | 0.928
28 | TCTGGTTGGTCACGGAGGTCACACACGACGGGTA | 3.5
29 | AGTCAAAGTTCATCTAGGTGACGTAAGATATGCT | 6.84
30 | GCTCTTAGTTGAAAGGGCAACCGAATGATTCTCG | 0.354
31 | CGTCCAAGGTCAGGGTCAGTGAAAGAGACTCGAA | 6.11
32 | TCATATAGCTAAAGGTGAAAGTCGAACGATATGA | 1.12
33 | AGAATGAGGTTACCAAAGATCAGGTAAACGCTTG | 1.72
34 | GCTGCTAGGTCAACTGATGGTTAGCTAAAGCTCG | 4.53
35 | TCGAGTAGGTTACTCGGGGCATTCAGCCAACATA | 0.333
36 | AGAAGGAGGGCACGCTGAGTTGATAGCAGAGTAG | 0.55
37 | GCATATAGGTAATACATGGTGAAAGTCCGATTGT | -0.0336
38 | GCTATTAGTTGAAAAGGCAACCGAATGATTCTCG | -0.25
39 | CAAACTAGGTCAAGGTCAACGTCGGTTTGTGCCA | 6.57
40 | GCTTGTAAATCAAGGTTAAGAAAGACTAAGCTAA | 0.61

— the supplement of paper PMC6555819
